# According to PubChem BioAssay AID1159580 (chemical genetic matrix, 2015):
# Out of some 5,500 compounds screened, about 2,000 (36%) were called active. Roughly 18% stayed inconclusive and do not appear here. The list shows a part of the results. Values without a mark were called inactive. Rule as the data show it: active = normalized growth mostly below about 0.91 (no sharp cut-off); inconclusive = no clear call, values can overlap the other calls; inactive = mostly above about 0.92.
# Assay: chemical genetic growth profiling, strain panel (AID 1159580);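 also: tested at 20 µM; growth read once vehicle control cultures reached saturation at 30 °C; 1 = growth at the plate median or of vehicle wells; lower values mean less growth of the strain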
# Details: growth OD
# [1] = S. cerevisiae deletion strains, locus YAL013W, strain DEP1, hits give low values
# [2] = S. cerevisiae deletion strains, locus YBR229C, strain ROT2, hits give low values
# [3] = S. cerevisiae deletion strains, locus YCL061C, strain MRC1, hits give low values
# [4] = S. cerevisiae deletion strains, locus YDL101C, strain DUN1, hits give low values
# [5] = S. cerevisiae deletion strains, locus YDR150W, strain NUM1, hits give low values
# [6] = S. cerevisiae deletion strains, locus YEL061C, strain CIN8, hits give low values
# [7] = S. cerevisiae deletion strains, locus YGR078C, strain PAC10, hits give low values
# [8] = S. cerevisiae deletion strains, locus YHR030C, strain SLT2, hits give low values
# [9] = S. cerevisiae deletion strains, locus YHR087W, strain rtc3, hits give low values
# [10] = S. cerevisiae deletion strains, locus YJR043C, strain POL32, hits give low values
# [11] = S. cerevisiae deletion strains, locus YJR075W, strain HOC1, hits give low values
# [12] = S. cerevisiae deletion strains, locus YLR039C, strain RIC1, hits give low values
# [13] = S. cerevisiae deletion strains, locus YLR058C, strain SHM2 (second series), hits give low values
# [14] = S. cerevisiae deletion strains, locus YLR085C, strain ARP6, hits give low values
# [15] = S. cerevisiae deletion strains, locus YLR262C, strain YPT6, hits give low values
# [16] = S. cerevisiae deletion strains, locus YML094W, strain GIM5, hits give low values
# [17] = S. cerevisiae deletion strains, locus YMR219W, strain ESC1, hits give low values
# [18] = S. cerevisiae deletion strains, locus YMR263W, strain SAP30, hits give low values
# [19] = S. cerevisiae deletion strains, locus YMR307W, strain GAS1, hits give low values
# [20] = S. cerevisiae deletion strains, locus YNL153C, strain GIM3, hits give low values
# [21] = S. cerevisiae deletion strains, locus YNL298W, strain CLA4 (second series), hits give low values
# [22] = S. cerevisiae deletion strains, locus YNL322C, strain KRE1, hits give low values
# [23] = S. cerevisiae deletion strains, locus YNR030W, strain Alg12, hits give low values
# [24] = S. cerevisiae deletion strains, locus YPL055C, strain LGE1, hits give low values
# [25] = S. cerevisiae deletion strains, locus YPL241C, strain CIN2, hits give low values
# [26] = S. cerevisiae deletion strains, locus YPR135W, strain CTF4, hits give low values
# [27] = S. cerevisiae strains, strain wild type, hits give low values
# [28] = S. cerevisiae deletion strains, locus YHR079C, strain IRE1, hits give low values
# [29] = S. cerevisiae deletion strains, locus YJL095W, strain BCK1, hits give low values
# [30] = S. cerevisiae deletion strains, locus YJR066W, strain TOR1, hits give low values
# [31] = S. cerevisiae deletion strains, locus YLR113W, strain HOG1, hits give low values
# [32] = S. cerevisiae deletion strains, locus YNL183C, strain NPR1, hits give low values
# [33] = S. cerevisiae deletion strains, locus YOR231W, strain MKK1, hits give low values
# [34] = S. cerevisiae deletion strains, locus YPL256C, strain CLN2, hits give low values
smiles,measurement,setting,value
Cc1cc(=O)n2[nH]cc(C#N)c2n1,normalized growth,[1],1
same,normalized growth,[2],1
same,normalized growth,[3],1.02
same,normalized growth,[4],1.01
same,normalized growth,[5],1.04
same,normalized growth,[6],0.999
same,normalized growth,[7],1.01
same,normalized growth,[8],1.09
same,normalized growth,[9],1.01
same,normalized growth,[10],1.02
same,normalized growth,[11],0.995
same,normalized growth,"S. cerevisiae deletion strains, locus YKL190W, strain CNB1, hits give low values",0.981
same,normalized growth,[12],1.01
same,normalized growth,[13],1
same,normalized growth,[14],1
same,normalized growth,[15],1.04
same,normalized growth,[16],0.995
same,normalized growth,[17],0.994
same,normalized growth,[18],1.04
same,normalized growth,[19],0.968
same,normalized growth,[20],1.02
same,normalized growth,[21],1.01
same,normalized growth,[22],1
same,normalized growth,[23],1.01
same,normalized growth,[24],1.06
same,normalized growth,[25],0.99
same,normalized growth,[26],1.09
same,normalized growth,[27],0.993
CSC(=CC(=O)c1ccc(Cl)cc1)SC,normalized growth,[1],0.884 (active)
same,normalized growth,[2],0.867 (active)
same,normalized growth,[3],0.848 (active)
same,normalized growth,[4],0.836 (active)
same,normalized growth,"S. cerevisiae deletion strains, locus YDL134C, strain PPH21, hits give low values",0.747 (active)
same,normalized growth,[5],0.888
same,normalized growth,[6],0.74 (active)
same,normalized growth,[7],0.872 (active)
same,normalized growth,"S. cerevisiae deletion strains, locus YGR229C, strain SMI1, hits give low values",0.884 (active)
same,normalized growth,[8],0.218 (active)
same,normalized growth,[9],0.829 (active)
same,normalized growth,"S. cerevisiae deletion strains, locus YJL187C, strain SWE1, hits give low values",0.869 (active)
same,normalized growth,[10],0.874 (active)
same,normalized growth,[11],0.828 (active)
same,normalized growth,[12],0.421 (active)
same,normalized growth,[13],0.836 (active)
same,normalized growth,[14],0.394 (active)
same,normalized growth,[15],0.431 (active)
same,normalized growth,[16],0.79 (active)
same,normalized growth,[17],0.889 (active)
same,normalized growth,[18],0.874 (active)
same,normalized growth,[19],0.286 (active)
same,normalized growth,"S. cerevisiae deletion strains, locus YNL128W, strain TEP1, hits give low values",0.888 (active)
same,normalized growth,[20],0.879 (active)
same,normalized growth,[21],0.645 (active)
same,normalized growth,[22],0.895 (active)
same,normalized growth,[23],0.765 (active)
same,normalized growth,[24],0.771 (active)
same,normalized growth,[25],0.685 (active)
same,normalized growth,[26],0.352 (active)
same,normalized growth,[27],0.811 (active)
COC1=C(O)C(=O)c2c(cc3oc(C(C)=O)c(O)c3c2O)C1=O,normalized growth,[8],0.986
same,normalized growth,[28],1.01
same,normalized growth,[29],1.03
same,normalized growth,[30],0.957
same,normalized growth,[31],1.04
same,normalized growth,[32],0.973
same,normalized growth,[33],0.999
same,normalized growth,[34],0.973
Cc1csc(NC(=O)Nc2ccc(C(F)(F)F)cc2)c1Cl,normalized growth,"S. cerevisiae deletion strains, locus YAR019C, strain CDC15, hits give low values",0.958
same,normalized growth,"S. cerevisiae deletion strains, locus YBL105C, strain PKC1, hits give low values",0.96
same,normalized growth,"S. cerevisiae deletion strains, locus YBR135W, strain CKS1, hits give low values",0.948
same,normalized growth,"S. cerevisiae deletion strains, locus YBR136W, strain MEC1, hits give low values",0.957
same,normalized growth,"S. cerevisiae deletion strains, locus YBR160W, strain CDC28, hits give low values",0.943
same,normalized growth,"S. cerevisiae deletion strains, locus YDL017W, strain CDC7, hits give low values",0.954
same,normalized growth,"S. cerevisiae deletion strains, locus YDL028C, strain MPS1, hits give low values",0.962
same,normalized growth,[4],0.988
same,normalized growth,"S. cerevisiae deletion strains, locus YDL108W, strain KIN28, hits give low values",0.948
same,normalized growth,"S. cerevisiae deletion strains, locus YDL132W, strain cdc53, hits give low values",0.969
same,normalized growth,"S. cerevisiae deletion strains, locus YDL214C, strain PRR2, hits give low values",0.836
same,normalized growth,"S. cerevisiae deletion strains, locus YDR052C, strain DBF4, hits give low values",0.961
same,normalized growth,"S. cerevisiae deletion strains, locus YDR054C, strain cdc34, hits give low values",0.949
same,normalized growth,"S. cerevisiae deletion strains, locus YDR226W, strain ADK1, hits give low values",0.96
same,normalized growth,"S. cerevisiae deletion strains, locus YDR477W, strain SNF1, hits give low values",0.905
same,normalized growth,"S. cerevisiae deletion strains, locus YER123W, strain YCK3, hits give low values",0.802
same,normalized growth,"S. cerevisiae deletion strains, locus YER133W, strain GLC7, hits give low values",0.897
same,normalized growth,"S. cerevisiae deletion strains, locus YFL009W, strain cdc4, hits give low values",0.951
same,normalized growth,"S. cerevisiae deletion strains, locus YFL029C, strain CAK1, hits give low values",0.946
same,normalized growth,"S. cerevisiae deletion strains, locus YFR003C, strain YPI1, hits give low values",0.957
same,normalized growth,"S. cerevisiae deletion strains, locus YFR019W, strain FAB1, hits give low values",0.884
same,normalized growth,"S. cerevisiae deletion strains, locus YFR028C, strain CDC14, hits give low values",0.945
same,normalized growth,"S. cerevisiae deletion strains, locus YGR040W, strain KSS1, hits give low values",0.892
same,normalized growth,"S. cerevisiae deletion strains, locus YGR052W, strain FMP48, hits give low values",0.884
same,normalized growth,"S. cerevisiae deletion strains, locus YGR092W, strain DBF2, hits give low values",0.861
same,normalized growth,[8],0.858
same,normalized growth,[28],0.815
same,normalized growth,"S. cerevisiae deletion strains, locus YHR082C, strain KSP1, hits give low values",0.873
same,normalized growth,"S. cerevisiae deletion strains, locus YHR205W, strain SCH9, hits give low values",0.78
same,normalized growth,"S. cerevisiae deletion strains, locus YIL147C, strain SLN1, hits give low values",0.958
same,normalized growth,[29],0.832
same,normalized growth,"S. cerevisiae deletion strains, locus YJL128C, strain PBS2, hits give low values",0.891
same,normalized growth,"S. cerevisiae deletion strains, locus YJL157C, strain FAR1, hits give low values",0.849
same,normalized growth,"S. cerevisiae deletion strains, locus YJR016C, strain ILV3, hits give low values",0.95
same,normalized growth,"S. cerevisiae deletion strains, locus YJR066W, strain TOR1 (second series), hits give low values",0.854
same,normalized growth,[30],0.92
same,normalized growth,"S. cerevisiae deletion strains, locus YKL048C, strain ELM1, hits give low values",0.892
same,normalized growth,"S. cerevisiae deletion strains, locus YKL067W, strain YNK1, hits give low values",0.831
same,normalized growth,"S. cerevisiae deletion strains, locus YKL101W, strain HSL1, hits give low values",0.831
same,normalized growth,"S. cerevisiae deletion strains, locus YKL193C, strain SDS22, hits give low values",0.951
same,normalized growth,"S. cerevisiae deletion strains, locus YKL203C, strain TOR2, hits give low values",0.957
same,normalized growth,[31],0.675 (active)
same,normalized growth,"S. cerevisiae deletion strains, locus YLR133W, strain CKI1, hits give low values",0.823
same,normalized growth,"S. cerevisiae deletion strains, locus YLR403W, strain SFP1, hits give low values",0.871
same,normalized growth,"S. cerevisiae deletion strains, locus YML070W, strain DAK1, hits give low values",0.802
same,normalized growth,"S. cerevisiae deletion strains, locus YMR001C, strain CDC5, hits give low values",0.954
same,normalized growth,"S. cerevisiae deletion strains, locus YMR205C, strain PFK2 (second series), hits give low values",0.833
same,normalized growth,"S. cerevisiae deletion strains, locus YMR277W, strain FCP1, hits give low values",0.966
same,normalized growth,"S. cerevisiae deletion strains, locus YNL006W, strain LST8, hits give low values",0.968
same,normalized growth,"S. cerevisiae deletion strains, locus YNL020C, strain ARK1, hits give low values",0.823
same,normalized growth,"S. cerevisiae deletion strains, locus YNL161W, strain CBK1, hits give low values",0.957
same,normalized growth,[32],0.829
same,normalized growth,"S. cerevisiae deletion strains, locus YNL207W, strain RIO2, hits give low values",0.945
same,normalized growth,"S. cerevisiae deletion strains, locus YNL222W, strain SSU72, hits give low values",0.95
same,normalized growth,"S. cerevisiae deletion strains, locus YNL307C, strain MCK1 (second series), hits give low values",0.84
same,normalized growth,"S. cerevisiae deletion strains, locus YOL078W, strain AVO1, hits give low values",0.946
same,normalized growth,"S. cerevisiae deletion strains, locus YOL136C, strain PFK27, hits give low values",0.801
same,normalized growth,"S. cerevisiae deletion strains, locus YOR061W, strain CKA2, hits give low values",0.842
same,normalized growth,"S. cerevisiae deletion strains, locus YOR119C, strain RIO1, hits give low values",0.942
same,normalized growth,[33],0.762
same,normalized growth,"S. cerevisiae deletion strains, locus YOR329C, strain SCD5, hits give low values",0.962
same,normalized growth,"S. cerevisiae deletion strains, locus YPL031C, strain PHO85, hits give low values",0.892
same,normalized growth,"S. cerevisiae deletion strains, locus YPL153C, strain RAD53, hits give low values",0.88
same,normalized growth,"S. cerevisiae deletion strains, locus YPL204W, strain HRR25, hits give low values",0.868
same,normalized growth,"S. cerevisiae deletion strains, locus YPL209C, strain IPL1, hits give low values",0.946
same,normalized growth,[34],0.724 (active)
same,normalized growth,"S. cerevisiae deletion strains, locus YPR025C, strain CCL1, hits give low values",0.966
same,normalized growth,"S. cerevisiae deletion strains, locus YPR106W, strain ISR1, hits give low values",0.932
same,normalized growth,"S. cerevisiae deletion strains, locus YPR111W, strain DBF20, hits give low values",0.927
same,normalized growth,"S. cerevisiae deletion strains, strain NNK1, hits give low values",0.93
same,normalized growth,"S. cerevisiae deletion strains, strain TSCII, hits give low values",0.945
